Measurements reported in PubChem BioAssay (EPA / NIEHS).
“And” between values parts separate entries of the source, which are not always exact repeats. Identical values can stand only once. Where a structure was tested more than once in an assay, its records may differ in their call. The source made the active and inactive calls. Rule for the calls: active = hit-call score of the fitted dose curve at least 0.9, where 1 is the maximum; inactive = score below 0.9.

What was measured:
[1] = BSK_CASM3C_SRB: Viability Assessment in the BioMAP Diversity Plus: CASM3C Assay (AID 2283050); conditions: primary human coronary artery smooth muscle cells;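 note: total protein by SRB staining as cytotoxicity measure in parallel cultures; cells exposed to compound for 24 h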
[2] = read-out: Thrombomodulin, THBD (gene 7056); test: BSK_CASM3C_Thrombomodulin: BioMAP Diversity Plus: CASM3C Assay for Thrombomodulin Biomarker Activity (AID 2283051); conditions: primary human coronary artery smooth muscle cells; actives raise or lower the signal;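 note: thrombomodulin protein level measured by ELISA 24 h after dosing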
[3] = read-out: Tissue Factor, F3 (gene 2152); test: BSK_CASM3C_TissueFactor: BioMAP Diversity Plus: CASM3C Assay for Tissue Factor Biomarker Activity (AID 2283052); conditions: primary human coronary artery smooth muscle cells; actives raise or lower the signal;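 note: cell surface tissue factor protein level read by ELISA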
[4] = read-out: Interferon-gamma inducible Protein 10 (IP10), CXCL10 (gene 3627); test: BSK_hDFCGF_IP10: BioMAP Diversity Plus: hDFCGF Assay for Interferon-gamma inducible Protein 10 (IP10) Biomarker Activity (AID 2283053); conditions: primary human foreskin fibroblasts; actives raise or lower the signal
Method in brief: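 Human foreskin fibroblast primary cells (hDFCGF system) were dosed with chemical and assayed at 24 h; IP-10 measured by ELISA. Activity fitted bidirectionally relative to DMSO negative control as baseline.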

[5] = read-out: Urokinase-type plasminogen activator receptor (uPAR), PLAUR (gene 5329); test: BSK_CASM3C_uPAR: BioMAP Diversity Plus: CASM3C Assay for Urokinase-type plasminogen activator receptor (uPAR) Biomarker Activity (AID 2283054); conditions: primary human coronary artery smooth muscle cells; actives raise or lower the signal;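 note: cell-surface uPAR protein level quantified by ELISA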
[6] = read-out: Vascular cell adhesion molecule 1 (VCAM1), VCAM1 (gene 7412); test: BSK_CASM3C_VCAM1: BioMAP Diversity Plus: CASM3C Assay for Vascular cell adhesion molecule 1 (VCAM1) Biomarker Activity (AID 2283055); conditions: primary human coronary artery smooth muscle cells; actives raise or lower the signal;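 note: VCAM-1 protein level quantified by ELISA on the cells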
[7] = read-out: Collagen III, COL3A1 (gene 1281); test: BSK_hDFCGF_CollagenIII: BioMAP Diversity Plus: hDFCGF Assay for Collagen III Biomarker Activity (AID 2283056); conditions: primary human foreskin fibroblasts; actives raise or lower the signal
Method in brief: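 Cells: human foreskin fibroblasts, primary. Dosing followed by 24 h incubation, then ELISA for collagen III. Both increases and decreases scored relative to DMSO.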

[8] = read-out: Interleukin-8 (IL8), CXCL8 (gene 3576); test: BSK_hDFCGF_IL8: BioMAP Diversity Plus: hDFCGF Assay for Interleukin-8 (IL8) Biomarker Activity (AID 2283058); conditions: primary human foreskin fibroblasts; actives raise or lower the signal
Method in brief: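 IL-8 levels from compound-treated primary human fibroblasts were read by ELISA at 24 h, with DMSO serving as baseline for bidirectional fitting.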

[9] = BSK_hDFCGF_Proliferation: Cell Proliferation Assessment in the BioMAP Diversity Plus: hDFCGF Assay (AID 2283059); conditions: primary human foreskin fibroblasts;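 note: curves fitted for both rise and fall of signal versus DMSO baseline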
Method in brief: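 This proliferation readout used SRB total-protein staining of human foreskin fibroblasts […], normalized to DMSO with bidirectional curve fitting.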

Measured: AC50

c1ccc(Nc2cccc3ccccc23)cc1
inactive: [1] | [3] | [5] | [6]
active: [1] 31.3 µM | [2] 10.1 µM and 7.36 µM | [3] 2.1 µM | [4] 30.3 µM and 34.6 µM | [5] 10.5 µM | [6] 7.35 µM | [7] 17.3 µM and 13.9 µM | [8] 35.1 µM and 36.6 µM | [9] 9.99 µM and 12.2 µM

C=CC(=O)NC(C)(C)C
inactive: all assays above

CC(C)C(=O)OCCc1ccccc1
inactive: all assays above

CCCCC1C(=O)N(c2ccccc2)N(c2ccccc2)C1=O
inactive: all assays above

CC(c1cc(C(C)(C)C)cc(C(C)(C)C)c1O)c1cc(C(C)(C)C)cc(C(C)(C)C)c1O
inactive: all assays above

CCCCCCC=O
inactive: all assays above

CCc1cccc(C)c1N(C(=O)CS(=O)(=O)O)C(C)COC (stereo not drawn)
inactive: all assays above

CCNc1nc(NC(C)(C)C)nc(OC)n1
inactive: all assays above

Nc1ccc(C(=O)O)cc1
inactive: all assays above

CCCCCCCO
inactive: all assays above

CCCCCCOC(=O)CCCCC(=O)OCCCCCC
inactive: all assays above

CC(CCC(=O)O)(c1ccc(O)cc1)c1ccc(O)cc1
inactive: all assays above

C=C(C)C(=O)OCCCCCCCCCCCC
active: [9] 11.7 µM
inactive: all other assays above

C=CC(=O)OCCCCCCOC(=O)C=C
inactive: [2]
active: [1] 20 µM | [3] 1.43 µM | [4] 2.12 µM | [5] 29.4 µM | [6] 10.8 µM | [7] 7.72 µM | [8] 20 µM | [9] 1.72 µM

O=C(Oc1ccccc1)c1ccccc1C(=O)Oc1ccccc1
active: [7] 11.5 µM | [9] 24 µM
inactive: all other assays above

C=CC(=O)OCC(C)OCC(C)OCC(C)OC(=O)C=C (stereo not drawn)
active: [1] 20 µM | [3] 2.28 µM | [4] 14.4 µM | [5] 8.9 µM | [6] 15.3 µM | [7] 35.7 µM | [8] 33.1 µM | [9] 6.25 µM
inactive: [2]

C=CC(=O)NCOCCCC
inactive: all assays above

CC1=CC=C(C(C)C)CC1
inactive: all assays above

c1ccc2c(c1)[nH]c1ccccc12
inactive: all assays above

Fc1ccc(Br)cc1
inactive: all assays above

COC(OC)(C(=O)c1ccccc1)c1ccccc1
inactive: all assays above

CC1(C)CC(O)CC(C)(C)N1[O]
inactive: all assays above

O=C(Cl)c1c(Cl)c(Cl)c(C(=O)Cl)c(Cl)c1Cl
inactive: all assays above

C=CC(=O)OCCCCCCCC(C)C
active: [6] 20 µM | [9] 9.62 µM
inactive: all other assays above

CC(Cl)COP(=O)(OCC(C)Cl)OCC(C)Cl (stereo not drawn)
inactive: all assays above

CC/C=C\CCOC(=O)c1ccccc1O
active: [1] 34.5 µM | [3] 20 µM | [4] 13.7 µM | [5] 36.3 µM | [6] 32.1 µM | [7] 11.8 µM | [9] 10 µM
inactive: [2] | [8]

C1CNCCN1
inactive: all assays above

CCOC(=O)/C=C\C(=O)OCC
inactive: all assays above

CCCCCCCCC(CO)CCCCCC (stereo not drawn)
active: [7] 4.17 µM | [9] 4.06 µM
inactive: all other assays above

CCCC(C)C(=O)OCC (stereo not drawn)
inactive: all assays above

Clc1cc(Cl)c(Cl)c(Cl)c1Cl
inactive: all assays above
